Measurements: PubChem BioAssay (NCATS)
Results filed as inconclusive are left out. A call without a number means that no potency is given here. Active and inactive are the calls of the source. Calls come from the whole dose curve; as a rule, active = well fitted inhibition curve with a large enough effect; inconclusive = small, poorly fitted or top-dose-only effect; inactive = flat fitted curve, though single readings scatter. Numbered stars: 1 amine (or outer) side, 2 acyl side, 3 side chain; on linkers, the order of the positions; unused ones are H or OH. Bridge positions count the residues as written; N and C are the ends. Square brackets hold non-standard residues; d marks the D form. Peptide text beside a SMILES is read from it. I, II: the chains in the order shown. Actinocin(9to1) = Cc1c2oc3c(C)ccc(C(=O)[*:1])c3nc-2c(C(=O)[*:2])c(N)c1=O; NMeV = CN[C@H](C(=O)O)C(C)C; Sar = CNCC(=O)O

Key:
Test in all cases: qHTS profiling for inhibitors of Plasmodium falciparum proliferation (AID 504749); note: nearly all actives have a fitted effect of over 60% in size
Conditions in all cases: P. falciparum in erythrocytes, SYBR Green DNA, 72 h; series mostly up to 28.7 µM
[1] = test system: ECU
Summary of the method: (§1)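 Readout was DNA-dye fluorescence from lysed cultures, ex 485/em 535 nm. Parasitized red cells had grown 72 h with compound; data scaled between 0.29 uM artemisinin and DMSO wells and corrected using vehicle-only plates.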

[2] = test system: FAB9
Summary of the method: as §1

[3] = test system: GB4
Summary of the method: as §1

[4] = test system: HB3
Summary of the method: as §1

[5] = test system: ICS
Summary of the method: as §1

[6] = test system: JCK
Summary of the method: as §1

[7] = test system: N140
Summary of the method: as §1

[8] = test system: P93_24
Summary of the method: as §1

[9] = test system: P94_40
Summary of the method: as §1

[10] = test system: PAD
Summary of the method: as §1
Potency is the fitted concentration of half-maximal effect.

With `NCCCC[C@H](N[C@@H](CCc1ccccc1)C(=O)O)C(=O)N1CCC[C@H]1C(=O)O` the Potency [1] was “inactive”, the Potency [2] was “inactive” and the Potency [3] was “inactive”. For the same molecule, the Potency [4] was “inactive”, the Potency [5] was “inactive” and the Potency [6] was “inactive”. For the same molecule, the Potency [7] was “inactive”, the Potency [8] was “inactive” and the Potency [9] was “inactive”. For the same molecule, the Potency [10] was “inactive”.

`CC(C)(C(=O)c1cccnc1)c1cccnc1` was tested, and the Potency [1] was “inactive”, the Potency [2] was “inactive” and the Potency [3] was “inactive”. The Potency [4] was “inactive”, the Potency [5] was “inactive” and the Potency [6] was 10 µM (active). The Potency [7] was “inactive”, the Potency [8] was “inactive” and the Potency [9] was “inactive”. The Potency [10] was “inactive”.

For `Cc1c(F)c(N2CCNC(C)C2)cc2c1c(=O)c(C(=O)O)cn2C1CC1` (configuration not stated), the Potency [1] was “inactive”, the Potency [2] was “inactive” and the Potency [3] was “inactive”. For the same molecule, the Potency [4] was “inactive”, the Potency [5] was “inactive” and the Potency [6] was “inactive”. For the same molecule, the Potency [7] was “inactive”, the Potency [8] was “inactive” and the Potency [9] was “inactive”. The Potency [10] was “inactive”.

In the case of `CC(=O)OCC(=O)[C@@]1(OC(C)=O)[C@@H](C)C[C@H]2[C@@H]3C[C@H](F)C4=CC(=O)C=C[C@]4(C)[C@@]3(F)[C@@H](O)C[C@@]21C`, the Potency [1] is reported as “inactive”, the Potency [2] is reported as “inactive” and the Potency [4] is reported as “inactive”. For the same molecule, the Potency [5] was 11.2 µM (active) and the Potency [6] was “inactive”.

With `CCN(CC)C(=O)/C(C#N)=C/c1cc(O)c(O)c([N+](=O)[O-])c1` the Potency [1] was “inactive”, the Potency [2] was “inactive” and the Potency [3] was “inactive”. For the same molecule, the Potency [4] was “inactive”, the Potency [6] was “inactive” and the Potency [7] was “inactive”. The Potency [8] was “inactive”, the Potency [9] was “inactive” and the Potency [10] was “inactive”.

With `CNCCC(Oc1ccccc1C)c1ccccc1` (configuration not stated) the Potency [1] was “inactive”, the Potency [2] was “inactive” and the Potency [3] was “inactive”. For the same molecule, the Potency [4] was “inactive”, the Potency [6] was “inactive” and the Potency [9] was “inactive”. The Potency [10] was “inactive”.

For `Cc1c(C(C)C)c(=O)n(-c2ccccc2)n1C`, the Potency [1] was “inactive”, the Potency [2] was “inactive” and the Potency [3] was “inactive”. The Potency [4] was “inactive”, the Potency [5] was “inactive” and the Potency [6] was “inactive”. The Potency [7] was “inactive”, the Potency [8] was “inactive” and the Potency [9] was “inactive”. The Potency [10] was “inactive”.

In the case of `CC(=O)Nc1c(I)cc(I)c(C(=O)O)c1I`, the Potency [1] is reported as “inactive”, the Potency [2] is reported as “inactive” and the Potency [3] is reported as “inactive”. For the same molecule, the Potency [4] was “inactive”, the Potency [5] was “inactive” and the Potency [6] was “inactive”. For the same molecule, the Potency [7] was “inactive”, the Potency [9] was “inactive” and the Potency [10] was “inactive”.

In the case of `CC(C)COC(=O)c1ccc(N)cc1`, the Potency [1] is reported as “inactive”, the Potency [2] is reported as “inactive” and the Potency [3] is reported as “inactive”. The Potency [4] was “inactive”, the Potency [5] was “inactive” and the Potency [7] was “inactive”. For the same molecule, the Potency [8] was “inactive” and the Potency [10] was “inactive”.

In the case of `CCN1CCC[C@H]1CNC(=O)c1c(OC)ccc(Br)c1OC`, the Potency [1] is reported as “inactive”, the Potency [2] is reported as “inactive” and the Potency [4] is reported as “inactive”. For the same molecule, the Potency [5] was “inactive”, the Potency [6] was “inactive” and the Potency [7] was “inactive”. The Potency [8] was “inactive”, the Potency [9] was “inactive” and the Potency [10] was “inactive”.

`Cc1cc(=O)n(-c2ccccc2)n1C` was tested, and the Potency [1] was “inactive”, the Potency [2] was “inactive” and the Potency [3] was “inactive”. The Potency [4] was “inactive”, the Potency [5] was “inactive” and the Potency [6] was “inactive”. For the same molecule, the Potency [7] was “inactive”, the Potency [8] was “inactive” and the Potency [9] was “inactive”. For the same molecule, the Potency [10] was “inactive”.

For `CC(O)(P(=O)(O)O)P(=O)(O)O`, the Potency [1] was “inactive”, the Potency [2] was “inactive” and the Potency [4] was “inactive”. The Potency [5] was “inactive”, the Potency [6] was “inactive” and the Potency [7] was “inactive”. For the same molecule, the Potency [8] was “inactive”, the Potency [9] was “inactive” and the Potency [10] was “inactive”.

In the case of `O=c1ccc2ccccc2o1`, the Potency [1] is reported as “inactive”, the Potency [2] is reported as “inactive” and the Potency [3] is reported as “inactive”. For the same molecule, the Potency [4] was “inactive”, the Potency [5] was “inactive” and the Potency [6] was “inactive”. For the same molecule, the Potency [7] was “inactive”, the Potency [8] was “inactive” and the Potency [9] was “inactive”. For the same molecule, the Potency [10] was “inactive”.

`CCCCCCCCCCCCCCCC[N+](C)(C)CC` was tested, and the Potency [1] was 5.01 µM (active), the Potency [2] was 7.94 µM (active) and the Potency [3] was 3.79 µM (active). For the same molecule, the Potency [4] was 7.08 µM (active), the Potency [5] was 1.41 µM (active) and the Potency [7] was 4.47 µM (active). The Potency [8] was 5.62 µM (active), the Potency [9] was 3.98 µM (active) and the Potency [10] was 8.91 µM (active).

In the case of `OC(CCN1CCCCC1)(c1ccccc1)c1ccccc1`, the Potency [1] is reported as “inactive”, the Potency [2] is reported as “inactive” and the Potency [3] is reported as 6.75 µM (active). For the same molecule, the Potency [4] was “inactive”, the Potency [5] was 12.6 µM (active) and the Potency [9] was 10 µM (active).

`Cc1c2oc3c(C)ccc(C(=O)N[C@@H]4C(=O)N[C@H](C(C)C)C(=O)N5CCC[C@H]5C(=O)N(C)CC(=O)N(C)[C@@H](C(C)C)C(=O)O[C@@H]4C)c3nc-2c(C(=O)N[C@@H]2C(=O)N[C@H](C(C)C)C(=O)N3CCC[C@H]3C(=O)N(C)CC(=O)N(C)[C@@H](C(C)C)C(=O)O[C@@H]2C)c(N)c1=O` (I: T[dV]P[Sar][NMeV] / II: T[dV]P[Sar][NMeV]; ester I:1-I:C, II:1-II:C; linker I:N-II:N via Actinocin(9to1)) was tested, and the Potency [1] was 0.0032 µM (active), the Potency [2] was 0.0112 µM (active) and the Potency [3] was 0.0048 µM (active). For the same molecule, the Potency [4] was 0.005 µM (active), the Potency [5] was 0.0025 µM (active) and the Potency [7] was 0.0035 µM (active). The Potency [8] was 0.005 µM (active), the Potency [9] was 0.0045 µM (active) and the Potency [10] was 0.005 µM (active).

In the case of `CN1CCN(C(c2ccccc2)c2ccccc2)CC1`, the Potency [1] is reported as “inactive”, the Potency [2] is reported as “inactive” and the Potency [4] is reported as “inactive”. For the same molecule, the Potency [5] was “inactive”, the Potency [6] was “inactive” and the Potency [10] was “inactive”.

For `Cc1cc(O)c(C(C)C)cc1Cl`, the Potency [1] was “inactive”, the Potency [2] was “inactive” and the Potency [5] was 10 µM (active). For the same molecule, the Potency [6] was “inactive”, the Potency [7] was “inactive” and the Potency [8] was “inactive”. For the same molecule, the Potency [9] was “inactive” and the Potency [10] was “inactive”.

With `COc1ccc(CN2CCN(C(c3ccc(F)cc3)c3ccc(F)cc3)CC2)c(OC)c1OC` the Potency [1] was 12.6 µM (active), the Potency [3] was 9.53 µM (active) and the Potency [4] was 11.2 µM (active). For the same molecule, the Potency [5] was 2.24 µM (active), the Potency [7] was 8.91 µM (active) and the Potency [8] was 7.94 µM (active). The Potency [9] was 7.08 µM (active) and the Potency [10] was 8.91 µM (active).

For `CCN(CCCc1ccccc1)CCCc1ccccc1`, the Potency [1] was “inactive”, the Potency [2] was “inactive” and the Potency [4] was “inactive”. For the same molecule, the Potency [6] was “inactive” and the Potency [10] was “inactive”.

With `CCCOC(C(=O)OC1CCN(C)CC1)(c1ccccc1)c1ccccc1` the Potency [1] was 10 µM (active), the Potency [2] was “inactive” and the Potency [5] was 7.94 µM (active). For the same molecule, the Potency [10] was “inactive”.

With `Oc1c(I)cc(Cl)c2cccnc12` the Potency [1] was “inactive”, the Potency [2] was “inactive” and the Potency [4] was “inactive”. For the same molecule, the Potency [6] was “inactive”, the Potency [8] was “inactive” and the Potency [9] was 12.6 µM (active).

With `O=C(CCN1CCC(c2ccccc2)C1)c1ccc2c(c1)OCCO2` (configuration not stated) the Potency [1] was “inactive”, the Potency [2] was “inactive” and the Potency [4] was “inactive”. The Potency [5] was “inactive”, the Potency [6] was “inactive” and the Potency [7] was “inactive”. For the same molecule, the Potency [10] was “inactive”.

With `CCCCCCCCCCCCCCCC[N+](C)(C)CCN(Cc1ccc(OC)cc1)c1ncccn1` the Potency [1] was 1.12 µM (active), the Potency [2] was “inactive” and the Potency [4] was “inactive”. The Potency [6] was “inactive”, the Potency [9] was “inactive” and the Potency [10] was “inactive”.

For `CC(=O)c1ccc2c(c1)N(CCCN1CCC(CCO)CC1)c1ccccc1S2`, the Potency [1] was “inactive”, the Potency [2] was “inactive” and the Potency [4] was “inactive”. For the same molecule, the Potency [6] was “inactive”, the Potency [7] was “inactive” and the Potency [9] was “inactive”. For the same molecule, the Potency [10] was “inactive”.

For `CN(C)CCCOc1nn(Cc2ccccc2)c2ccccc12`, the Potency [1] was “inactive”, the Potency [2] was “inactive” and the Potency [4] was “inactive”. The Potency [5] was “inactive”, the Potency [7] was “inactive” and the Potency [9] was “inactive”. The Potency [10] was “inactive”.

For `O=C1[C@H]2CCCC[C@H]2C(=O)N1CCCCN1CCN(c2nsc3ccccc23)CC1`, the Potency [1] was “inactive”, the Potency [2] was “inactive” and the Potency [6] was “inactive”. The Potency [7] was “inactive”, the Potency [9] was “inactive” and the Potency [10] was “inactive”.

With `COc1cc2c(cc1OC)C(=O)C(CC1CCN(Cc3ccccc3)CC1)C2` (configuration not stated) the Potency [1] was “inactive”, the Potency [2] was “inactive” and the Potency [4] was “inactive”. The Potency [6] was “inactive”, the Potency [7] was “inactive” and the Potency [8] was “inactive”. The Potency [9] was “inactive” and the Potency [10] was “inactive”.

For `Oc1c(I)cc(I)c2cccnc12`, the Potency [1] was “inactive”, the Potency [2] was “inactive” and the Potency [6] was “inactive”. The Potency [9] was 11.2 µM (active).

For `CCCCCCCCCCCCCCCCOP(=O)([O-])OCC[N+](C)(C)C`, the Potency [1] was “inactive”, the Potency [2] was “inactive” and the Potency [5] was “inactive”. For the same molecule, the Potency [6] was “inactive”, the Potency [7] was “inactive” and the Potency [8] was “inactive”. The Potency [9] was “inactive” and the Potency [10] was “inactive”.

With `CC/C(=C(/CC)c1ccc(O)cc1)c1ccc(O)cc1` the Potency [1] was “inactive”, the Potency [2] was “inactive” and the Potency [4] was “inactive”. The Potency [6] was “inactive”, the Potency [7] was “inactive” and the Potency [8] was “inactive”. For the same molecule, the Potency [10] was “inactive”.

With `Cc1c(C)n(Cc2ccccc2)c2ccc(C(=O)OCCN(C)C)cc12` the Potency [1] was “inactive”, the Potency [2] was “inactive” and the Potency [4] was “inactive”. For the same molecule, the Potency [6] was “inactive”, the Potency [7] was “inactive” and the Potency [8] was “inactive”. For the same molecule, the Potency [9] was “inactive” and the Potency [10] was “inactive”.

With `C#C[C@]1(O)CC[C@H]2[C@@H]3CCc4cc(OC5CCCC5)ccc4[C@H]3CC[C@@]21C` the Potency [1] was “inactive”, the Potency [2] was “inactive” and the Potency [4] was “inactive”. For the same molecule, the Potency [6] was “inactive”, the Potency [7] was “inactive” and the Potency [8] was “inactive”. For the same molecule, the Potency [10] was “inactive”.
